# Reference: the supplement of paper PMC9023506
# Where a name gives a salt, the structure may show the parent alone.
# Test system: Danio rerio larvae (5 dpf)
# Assay: optomotor response to blue moving lines, difference vs DMSO (percentage points (treated minus DMSO)); higher = more of the behaviour than the DMSO vehicle control
# Details: 10 µM; exposure time: 3 h pre-incubation + 3 h imaging
# Protocol: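 5-dpf wild-type zebrafish larvae were imaged in 96-well plates. They were treated with 190 Tocris FDA-approved drugs at 10 µM (1 µl/ml DMSO) for 3 h before and 3 h during imaging at 28.5 °C, 48 larvae per drug. Automated image analysis gave % time moving and optomotor responses. Values are drug group mean minus DMSO vehicle mean (n=844), in percentage points, for 10 behaviours.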
row,SMILES,optomotor response to blue moving lines
1,CN1C[C@H](C(=O)N[C@]2(C)O[C@@]3(O)[C@@H]4CCCN4C(=O)[C@H](Cc4ccccc4)N3C2=O)C[C@@H]2c3cccc4[nH]cc(c34)C[C@H]21 [Dihydroergotamine mesylate],12.8
2,CCN(C)C(=O)Oc1cccc([C@H](C)N(C)C)c1 [Rivastigmine tartrate],1.1
3,CC(O)(CS(=O)(=O)c1ccc(F)cc1)C(=O)Nc1ccc(C#N)c(C(F)(F)F)c1 (configuration not stated) [Bicalutamide],-16.6
4,COc1cc2c(cc1OC)C1CC(=O)C(CC(C)C)CN1CC2 (configuration not stated) [Tetrabenazine],-7.81
5,COc1ccc(C(CN(C)C)C2(O)CCCCC2)cc1 (configuration not stated) [Venlafaxine hydrochloride],3.9
6,Cc1cccc([C@H](C)c2c[nH]cn2)c1C [Dexmedetomidine hydrochloride],-12.4
7,O=c1[nH]c2ccccc2n1C1CCN(CCCC(c2ccc(F)cc2)c2ccc(F)cc2)CC1 [Pimozide],-7.76
8,C=CCN1C[C@H](C(=O)N(CCCN(C)C)C(=O)NCC)C[C@@H]2c3cccc4[nH]cc(c34)C[C@H]21 [Cabergoline],-0.85
9,C=C1C[C@@H]2[C@H](CC[C@]3(C)C(=O)CC[C@@H]23)[C@@]2(C)C=CC(=O)C=C12 [Exemestane],-2.19
10,N[C@@H]1C[C@H]1c1ccccc1 [Tranylcypromine hydrochloride],13.5
11,CC(C)C[C@H]1C(=O)N2CCC[C@H]2[C@]2(O)O[C@](NC(=O)[C@@H]3C=C4c5cccc6[nH]c(Br)c(c56)C[C@H]4N(C)C3)(C(C)C)C(=O)N12 [Bromocriptine mesylate],-29.3
12,CC[C@@H](C(N)=O)N1CCCC1=O [Levetiracetam],6.19
